# Data as given in the supplement of paper PMC6555819.
# Tests used:
# Assay in all cases: PBM binding z-score (relative to random genomic background probes); higher = stronger binding; sequences stand for … in GC…GCGATTGACAGCGTAGAATGAAGG
# [1] = test system: RARb homodimer (NR concentration 270 nM)
# Summary of the method: (§1)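 Each nuclear receptor dimer, without ligand, was incubated for 1 h on custom Agilent 4×180K protein-binding microarrays. Binding was detected with antibodies against each partner (one per run), and scanned fluorescence was regression-normalized. The binding z-scores are referenced to random human genomic background probes.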
# [2] = test system: RARg:RXRa (NR concentration 270 nM, RXRa partner concentration 90 nM)
# Summary of the method: as §1
# [3] = test system: RARg homodimer (NR concentration 270 nM)
# Summary of the method: as §1
# [4] = test system: RXRa DBDmut IVT, anti-RXR (DBD mutation: RXRa K156A/R161A, NR concentration 90 nM)
# Summary of the method: as §1
# [5] = test system: RXRa homodimer (NR concentration 180 nM)
# Summary of the method: as §1
# [6] = test system: THRa:RXRa (NR concentration 90 nM, RXRa partner concentration 90 nM)
# Summary of the method: as §1
# [7] = test system: THRa homodimer (NR concentration 90 nM)
# Summary of the method: as §1
# [8] = test system: VDR homodimer (NR concentration 270 nM)
# Summary of the method: as §1
Sequence,PBM binding z-score [1],PBM binding z-score [2],PBM binding z-score [3],PBM binding z-score [4],PBM binding z-score [5],PBM binding z-score [6],PBM binding z-score [7],PBM binding z-score [8]
CGTCAAAGTTCAAGGTAACGCAACAGAAAGCAGC,3.59,5.16,6.13,4.31,4.24,2.97,1,3.74
GCTAGTTGGTCATTAAAAGGTCACACACCGGTCG,5.47,6.05,4.99,0.694,5.65,3.8,2.01,1.75
ATCGAAAGGTCGTGAGGTGAGTATTCAGAAAGGC,3.27,4.51,4.1,1.91,5.4,3.48,1.52,0.921
AGAATGACGTTAAGATCAGGGAAACAGAATACAT,-0.348,0.0241,0.396,-0.43,0.183,-0.0731,-0.547,-0.184
CGAACTAGGCCAAGGACAGTGAATCTCCGCACGC,0.591,-0.0156,0.663,0.163,-0.0922,1.35,0.94,-0.0931
GCTGCTTGGTCAACTGATGGTCAGCTAAAGCTCG,0.641,0.828,0.795,0.0652,-0.182,-0.283,-0.699,-1.25
CGTCCAAGGTCAAGGTCAGTGAGAGAGACTCGAA,5.4,6.7,7.4,3.75,6.25,4.31,3.35,3.5
